Consider one molecule from the supplement of paper PMC7724964.

Experiment in all cases: phage ELISA signal ratio (GST-PRM binding over GST background); higher = stronger binding of peptide-phage to the PRM
(In general: In an ELISA, binding on a coated surface is turned into a signal by an enzyme label.)

The target of assay [1] is T1, ARID4A 568-634 Tudor-knot (domain begin residue: 568, domain end residue: 634), P29374.
T1 chain: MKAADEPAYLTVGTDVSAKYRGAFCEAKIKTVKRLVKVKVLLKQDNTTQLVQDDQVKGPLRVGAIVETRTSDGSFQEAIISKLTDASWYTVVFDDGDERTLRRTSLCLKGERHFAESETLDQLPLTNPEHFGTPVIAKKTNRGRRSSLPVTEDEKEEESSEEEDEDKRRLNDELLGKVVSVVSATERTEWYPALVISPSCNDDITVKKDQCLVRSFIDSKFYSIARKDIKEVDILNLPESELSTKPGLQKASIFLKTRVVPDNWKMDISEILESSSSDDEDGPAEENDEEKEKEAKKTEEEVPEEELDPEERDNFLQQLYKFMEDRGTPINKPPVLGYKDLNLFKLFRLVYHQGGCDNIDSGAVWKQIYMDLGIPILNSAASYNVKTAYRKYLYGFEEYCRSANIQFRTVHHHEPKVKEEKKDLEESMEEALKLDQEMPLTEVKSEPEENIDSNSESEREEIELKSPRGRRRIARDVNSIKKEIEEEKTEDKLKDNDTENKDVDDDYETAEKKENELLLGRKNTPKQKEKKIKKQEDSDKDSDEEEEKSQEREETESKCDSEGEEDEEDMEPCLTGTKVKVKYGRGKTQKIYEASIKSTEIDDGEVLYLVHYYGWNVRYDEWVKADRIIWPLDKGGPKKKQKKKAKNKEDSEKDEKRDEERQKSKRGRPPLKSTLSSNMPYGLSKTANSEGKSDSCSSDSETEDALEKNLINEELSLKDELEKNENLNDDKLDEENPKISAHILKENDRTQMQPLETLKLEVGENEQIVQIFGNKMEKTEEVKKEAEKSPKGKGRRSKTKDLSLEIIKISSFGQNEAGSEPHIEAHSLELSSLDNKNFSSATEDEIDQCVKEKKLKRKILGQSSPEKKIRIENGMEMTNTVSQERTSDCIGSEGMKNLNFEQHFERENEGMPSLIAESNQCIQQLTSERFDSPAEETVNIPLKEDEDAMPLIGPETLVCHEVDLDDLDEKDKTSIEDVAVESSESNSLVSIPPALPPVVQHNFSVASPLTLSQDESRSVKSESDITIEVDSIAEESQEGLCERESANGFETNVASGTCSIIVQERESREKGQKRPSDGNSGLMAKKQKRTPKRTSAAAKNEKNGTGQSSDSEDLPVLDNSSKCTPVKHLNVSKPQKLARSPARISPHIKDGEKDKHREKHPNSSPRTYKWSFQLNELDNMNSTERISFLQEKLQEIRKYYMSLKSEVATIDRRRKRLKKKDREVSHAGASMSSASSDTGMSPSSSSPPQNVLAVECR
On the procedure:
(§1)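 Phage-displayed random hexadecapeptides (Cys-free, flanked by invariant Gly linkers, fused to the M13 P8 major coat protein) were selected over 5 rounds against GST-fused human PRM domains. Individual clones from rounds 4-5 were tested by phage ELISA, and positive clones binding the target but not GST were sequenced. Values are the ELISA signal ratio of target over background (GST); the background signal is given separately.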

The target in assay [2] is KMT2C 1055-1137 PHD (domain begin residue: 1055, domain end residue: 1137). On the procedure: as §1
The target in assay [3] is T2, LBR 1-67 LBR_tudor (domain begin residue: 1, domain end residue: 67), Q14739.
T2 chain: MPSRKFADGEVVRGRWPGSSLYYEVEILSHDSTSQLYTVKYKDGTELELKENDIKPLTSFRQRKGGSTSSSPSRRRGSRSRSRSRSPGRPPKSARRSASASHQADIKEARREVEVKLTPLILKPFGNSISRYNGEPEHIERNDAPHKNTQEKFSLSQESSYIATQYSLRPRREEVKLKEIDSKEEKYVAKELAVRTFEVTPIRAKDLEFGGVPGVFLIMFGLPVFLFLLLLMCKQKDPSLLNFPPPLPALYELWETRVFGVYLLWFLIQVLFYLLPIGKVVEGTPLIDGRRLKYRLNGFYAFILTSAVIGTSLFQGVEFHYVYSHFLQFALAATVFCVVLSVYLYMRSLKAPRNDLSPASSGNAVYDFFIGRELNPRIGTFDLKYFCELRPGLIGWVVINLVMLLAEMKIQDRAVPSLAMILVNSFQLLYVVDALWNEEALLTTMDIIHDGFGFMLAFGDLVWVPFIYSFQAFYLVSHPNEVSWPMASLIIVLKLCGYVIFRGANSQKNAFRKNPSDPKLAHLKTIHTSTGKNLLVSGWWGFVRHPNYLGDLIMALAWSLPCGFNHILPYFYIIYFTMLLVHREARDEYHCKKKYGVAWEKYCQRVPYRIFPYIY
On the procedure:
as §1

Assay [4] addresses PAF1 165-376 Paf1 (domain begin residue: 165, domain end residue: 376), Q8N7H5. The protocol: as §1
Assay [5] addresses RBBP8 722-897 SAE2 (domain begin residue: 722, domain end residue: 897), Q99708. On the procedure:
as §1

Assay [6] has as its target SETD1A 2-220 RRM_1 (domain begin residue: 2, domain end residue: 220), O15047. On the procedure: as §1
Assay [7] addresses T3, SND1 650-910 TUDOR+SNase (domain begin residue: 650, domain end residue: 910), Q7KZF4.
T3 chain: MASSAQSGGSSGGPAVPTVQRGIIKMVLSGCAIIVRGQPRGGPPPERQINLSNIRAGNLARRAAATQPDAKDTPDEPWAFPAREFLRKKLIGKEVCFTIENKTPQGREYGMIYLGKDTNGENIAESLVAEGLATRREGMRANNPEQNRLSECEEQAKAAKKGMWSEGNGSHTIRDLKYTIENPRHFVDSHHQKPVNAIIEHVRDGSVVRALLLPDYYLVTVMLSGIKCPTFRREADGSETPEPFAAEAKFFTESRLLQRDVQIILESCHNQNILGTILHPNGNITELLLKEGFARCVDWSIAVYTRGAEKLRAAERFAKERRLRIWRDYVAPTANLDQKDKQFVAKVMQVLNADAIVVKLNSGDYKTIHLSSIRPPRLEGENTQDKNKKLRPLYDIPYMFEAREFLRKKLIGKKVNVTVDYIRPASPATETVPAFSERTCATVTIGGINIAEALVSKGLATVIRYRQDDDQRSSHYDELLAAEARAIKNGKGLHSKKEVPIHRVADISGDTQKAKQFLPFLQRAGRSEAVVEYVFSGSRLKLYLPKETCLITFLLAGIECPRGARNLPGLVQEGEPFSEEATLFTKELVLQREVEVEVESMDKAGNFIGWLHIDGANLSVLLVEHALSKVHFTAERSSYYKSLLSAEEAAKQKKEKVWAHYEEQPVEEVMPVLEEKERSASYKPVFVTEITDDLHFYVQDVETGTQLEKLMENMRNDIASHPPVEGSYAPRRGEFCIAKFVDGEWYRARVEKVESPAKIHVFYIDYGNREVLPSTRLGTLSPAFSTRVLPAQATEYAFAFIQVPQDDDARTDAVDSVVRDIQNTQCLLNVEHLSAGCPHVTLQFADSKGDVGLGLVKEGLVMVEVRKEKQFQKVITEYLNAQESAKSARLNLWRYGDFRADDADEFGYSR
On the procedure: as §1

For assay [8], the target named is T4, TDRD1 261-449 TUDOR (domain begin residue: 261, domain end residue: 449), Q9BXT4.
T4 chain: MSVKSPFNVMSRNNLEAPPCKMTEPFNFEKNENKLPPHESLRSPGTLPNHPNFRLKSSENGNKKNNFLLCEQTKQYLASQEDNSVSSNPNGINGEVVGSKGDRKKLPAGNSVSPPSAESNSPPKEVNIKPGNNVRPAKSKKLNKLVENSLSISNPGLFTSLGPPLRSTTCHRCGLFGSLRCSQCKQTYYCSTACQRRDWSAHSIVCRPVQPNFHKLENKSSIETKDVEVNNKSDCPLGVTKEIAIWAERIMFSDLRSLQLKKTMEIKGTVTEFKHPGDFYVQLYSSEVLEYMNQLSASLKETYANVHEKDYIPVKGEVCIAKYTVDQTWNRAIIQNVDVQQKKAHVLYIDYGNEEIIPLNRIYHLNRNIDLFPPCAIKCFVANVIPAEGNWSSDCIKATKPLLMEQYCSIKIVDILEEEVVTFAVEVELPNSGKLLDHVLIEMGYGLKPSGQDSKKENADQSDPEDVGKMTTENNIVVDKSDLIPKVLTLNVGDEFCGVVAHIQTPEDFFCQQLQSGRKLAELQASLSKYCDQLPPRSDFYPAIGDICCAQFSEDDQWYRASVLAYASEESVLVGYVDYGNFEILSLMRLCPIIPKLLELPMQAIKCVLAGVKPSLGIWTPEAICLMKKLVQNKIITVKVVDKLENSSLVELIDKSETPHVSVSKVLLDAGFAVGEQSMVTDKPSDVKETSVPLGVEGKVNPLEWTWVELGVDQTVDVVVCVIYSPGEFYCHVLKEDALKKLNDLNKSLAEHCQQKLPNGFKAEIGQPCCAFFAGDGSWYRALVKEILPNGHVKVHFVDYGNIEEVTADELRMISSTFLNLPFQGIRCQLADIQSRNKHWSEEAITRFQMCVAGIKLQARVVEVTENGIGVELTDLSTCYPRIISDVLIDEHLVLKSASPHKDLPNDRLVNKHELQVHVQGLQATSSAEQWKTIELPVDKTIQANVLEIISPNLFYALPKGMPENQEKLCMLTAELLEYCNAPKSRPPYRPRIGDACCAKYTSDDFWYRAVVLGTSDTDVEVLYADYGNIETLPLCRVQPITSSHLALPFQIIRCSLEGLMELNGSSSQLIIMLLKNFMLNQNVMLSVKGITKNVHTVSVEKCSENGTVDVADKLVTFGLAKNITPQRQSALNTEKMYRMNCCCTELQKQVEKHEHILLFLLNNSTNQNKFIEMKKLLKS
The protocol: as §1

Assay [9] has as its target T5, ZGPAT 120-268 zf-CCCH+TUDOR (domain begin residue: 120, domain end residue: 268), Q8N5A5.
T5 chain: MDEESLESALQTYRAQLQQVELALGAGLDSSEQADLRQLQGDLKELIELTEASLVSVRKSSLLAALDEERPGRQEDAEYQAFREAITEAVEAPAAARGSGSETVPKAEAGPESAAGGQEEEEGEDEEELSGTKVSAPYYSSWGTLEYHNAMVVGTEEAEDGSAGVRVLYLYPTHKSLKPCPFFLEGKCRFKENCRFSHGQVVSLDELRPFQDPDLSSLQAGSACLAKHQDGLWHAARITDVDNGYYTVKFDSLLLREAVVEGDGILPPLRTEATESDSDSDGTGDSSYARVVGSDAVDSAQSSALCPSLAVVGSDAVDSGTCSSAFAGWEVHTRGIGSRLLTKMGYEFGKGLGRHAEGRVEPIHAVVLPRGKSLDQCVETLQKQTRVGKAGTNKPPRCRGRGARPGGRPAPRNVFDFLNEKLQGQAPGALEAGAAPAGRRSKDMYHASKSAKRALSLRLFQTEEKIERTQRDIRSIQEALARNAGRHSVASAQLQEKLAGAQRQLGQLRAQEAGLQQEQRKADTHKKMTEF
The protocol: as §1

SETD1A 2-220 RRM_1 (domain begin residue: 2, domain end residue: 220), O15047, sequence (O15047 whole entry): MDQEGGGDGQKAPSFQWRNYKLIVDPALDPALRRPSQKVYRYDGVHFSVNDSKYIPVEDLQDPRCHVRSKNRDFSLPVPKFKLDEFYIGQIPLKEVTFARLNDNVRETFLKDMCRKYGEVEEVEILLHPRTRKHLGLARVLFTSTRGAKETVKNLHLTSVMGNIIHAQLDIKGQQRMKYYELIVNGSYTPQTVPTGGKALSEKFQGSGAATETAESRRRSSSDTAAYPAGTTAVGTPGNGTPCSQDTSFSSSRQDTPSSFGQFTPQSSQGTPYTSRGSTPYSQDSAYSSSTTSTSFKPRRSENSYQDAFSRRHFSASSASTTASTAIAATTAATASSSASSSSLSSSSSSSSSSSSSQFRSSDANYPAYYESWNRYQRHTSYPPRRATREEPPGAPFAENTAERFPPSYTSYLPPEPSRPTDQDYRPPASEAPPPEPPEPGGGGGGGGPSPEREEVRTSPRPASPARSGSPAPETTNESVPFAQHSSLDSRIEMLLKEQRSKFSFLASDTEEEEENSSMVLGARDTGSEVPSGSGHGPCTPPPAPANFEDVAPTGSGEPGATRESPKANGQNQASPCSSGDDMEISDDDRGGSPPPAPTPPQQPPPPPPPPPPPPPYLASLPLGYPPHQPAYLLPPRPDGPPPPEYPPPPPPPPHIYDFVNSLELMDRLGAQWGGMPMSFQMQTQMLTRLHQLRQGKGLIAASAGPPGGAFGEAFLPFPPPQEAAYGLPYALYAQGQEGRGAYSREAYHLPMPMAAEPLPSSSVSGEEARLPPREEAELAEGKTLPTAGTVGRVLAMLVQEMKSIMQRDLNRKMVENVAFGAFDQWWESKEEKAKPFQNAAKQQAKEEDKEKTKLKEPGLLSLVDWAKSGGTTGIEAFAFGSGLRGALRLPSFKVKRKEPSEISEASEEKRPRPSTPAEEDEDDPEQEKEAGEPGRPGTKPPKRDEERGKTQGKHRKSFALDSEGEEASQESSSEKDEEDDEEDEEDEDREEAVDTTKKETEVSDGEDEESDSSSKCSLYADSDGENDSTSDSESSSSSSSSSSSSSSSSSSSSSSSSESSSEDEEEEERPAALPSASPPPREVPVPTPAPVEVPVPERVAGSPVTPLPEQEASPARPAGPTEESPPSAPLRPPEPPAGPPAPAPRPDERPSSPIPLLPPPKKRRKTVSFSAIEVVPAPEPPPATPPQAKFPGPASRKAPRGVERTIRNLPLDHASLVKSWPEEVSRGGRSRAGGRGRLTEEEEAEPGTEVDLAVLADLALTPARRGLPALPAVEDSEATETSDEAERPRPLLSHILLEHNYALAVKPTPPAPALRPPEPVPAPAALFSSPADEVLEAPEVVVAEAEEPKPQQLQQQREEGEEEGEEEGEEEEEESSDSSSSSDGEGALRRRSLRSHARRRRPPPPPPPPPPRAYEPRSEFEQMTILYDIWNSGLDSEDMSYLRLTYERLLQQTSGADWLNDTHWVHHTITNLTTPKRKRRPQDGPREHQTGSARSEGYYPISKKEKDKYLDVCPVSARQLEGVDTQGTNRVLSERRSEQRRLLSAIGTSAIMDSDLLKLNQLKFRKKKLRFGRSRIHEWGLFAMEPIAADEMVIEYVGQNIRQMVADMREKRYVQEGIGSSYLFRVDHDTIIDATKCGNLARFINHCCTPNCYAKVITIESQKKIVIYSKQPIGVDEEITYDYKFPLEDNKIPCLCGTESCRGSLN
RBBP8 722-897 SAE2 (domain begin residue: 722, domain end residue: 897), Q99708, sequence (Q99708 whole entry): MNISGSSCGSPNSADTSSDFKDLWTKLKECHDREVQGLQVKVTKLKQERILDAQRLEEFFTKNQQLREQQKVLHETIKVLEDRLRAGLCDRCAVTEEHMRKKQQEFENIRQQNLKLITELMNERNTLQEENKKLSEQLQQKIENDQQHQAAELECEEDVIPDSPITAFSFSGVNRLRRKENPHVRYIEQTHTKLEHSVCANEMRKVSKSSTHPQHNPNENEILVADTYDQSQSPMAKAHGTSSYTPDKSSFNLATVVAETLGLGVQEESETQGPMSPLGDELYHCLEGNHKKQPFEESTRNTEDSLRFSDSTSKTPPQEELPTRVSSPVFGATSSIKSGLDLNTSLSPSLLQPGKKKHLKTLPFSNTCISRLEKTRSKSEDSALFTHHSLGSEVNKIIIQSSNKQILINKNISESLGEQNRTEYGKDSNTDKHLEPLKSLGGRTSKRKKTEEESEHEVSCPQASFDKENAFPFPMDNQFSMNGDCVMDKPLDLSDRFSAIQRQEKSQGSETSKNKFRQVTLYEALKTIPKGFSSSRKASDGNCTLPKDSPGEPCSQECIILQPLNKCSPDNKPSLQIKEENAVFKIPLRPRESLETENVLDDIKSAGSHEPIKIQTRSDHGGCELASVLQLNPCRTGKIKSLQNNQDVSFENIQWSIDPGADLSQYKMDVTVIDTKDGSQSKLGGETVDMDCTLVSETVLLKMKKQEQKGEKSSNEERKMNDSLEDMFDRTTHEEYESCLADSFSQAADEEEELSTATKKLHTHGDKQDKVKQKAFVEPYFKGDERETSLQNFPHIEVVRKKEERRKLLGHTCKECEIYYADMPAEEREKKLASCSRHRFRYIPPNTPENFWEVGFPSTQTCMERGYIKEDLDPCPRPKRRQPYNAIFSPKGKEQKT

In the case of WGWDEMLNDPEIMRIV, the “phage ELISA signal ratio” value came out at 12.7 in assay [1]; 8.35 in assay [2]; 7.63 in [3]; 6.83 in assay [4]; 6.44 in assay [5]; 7.71 in assay [6]. Also, the “phage ELISA signal ratio” value in [7] stood at 8.1; in [8], 10.8; in assay [9], 7.66.
